# Data reported in PubChem BioAssay.
# For some of these results: Results with a measured potency or affinity are listed apart. Calls of active or inactive are those of the source.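 Rule for the calls, unless noted: active = primary screen inhibitor hit that blocks the TRPC4 channel at some tested dose, yielding a dose curve; inactive = the rest.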
# Assays:
# [1] = test system: TRPC4 beta (transient receptor potential cation channel C4), mouse; test: activators of mouse TRPC4 channel, confirmation, cell-based, Fluo4 calcium, HEK293 TRPC4beta/mu-opioid, duplicates, 10 µM (AID 2426;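 active = fluorescence ratio normalized to control raised more than 50% in primary screen plus both repeat runs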;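 for activation: percent rise of integrated ratio over buffer wells lacking compound which define 0%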); conditions: Fluo4 calcium fluorescence, at 10 µM; active compounds read high
# [2] = test system: transient receptor potential cation channel C4 beta (TRPC4), mouse; test: activators of mouse TRPC4 channel, confirmation, cell-based, second round, Fluo4, HEK293 TRPC4beta/mu-opioid, 1 µM (AID 2461;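 active = primary screen active and over 50% activation in each of two duplicate runs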); conditions: Fluo4 calcium fluorescence, at 1 µM; active compounds read high
# [3] = test system: TRPC4 (transient receptor potential cation channel C4 beta), mouse; test: positive allosteric modulators of mouse TRPC4, confirmation, cell-based, second round, Fluo-4, HEK293 TRPC4beta/mu-opioid, 1 µM (AID 2554;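 active = primary screen hit whose fluorescence ratio, in both repeats, exceeds the weak agonist control mean by 3 SD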); conditions: DAMGO EC20, Fluo-4 calcium flux, at 1 µM; active compounds read high
# [4] = test system: TRPC4 beta (transient receptor potential cation channel C4), mouse; test: positive allosteric modulators of mouse TRPC4, confirmation, cell-based, Fluo-4, HEK293 TRPC4beta/mu-opioid (AID 2555;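 active = primary screen hit whose calcium fluorescence ratio, in both repeats, exceeds the weak agonist control mean by 3 SD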); conditions: DAMGO EC20, Fluo-4 calcium flux, at 10 µM; active compounds read high
# [5] = biological target: Short transient receptor potential channel 4 (Mus musculus) (UniProt Q9QUQ5); test: inhibitors of mouse TRPC4 channel, confirmation, cell-based, Fluo4, HEK293 TRPC4beta/mu-opioid (AID 2636;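 active = calcium signal cut by more than 3 SD below the full-agonist control yet still positive, in both repeats and the earlier primary screen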); conditions: DAMGO, Fluo4 calcium flux, at 10 µM; active compounds read high
# [6] = biological target: Short transient receptor potential channel 4 (Mus musculus) (UniProt Q9QUQ5); test: inhibitors of mouse TRPC4 channel, confirmation, cell-based, second round, Fluo4, HEK293 TRPC4beta/mu-opioid, 1 µM (AID 2637;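 active = calcium signal ratio cut to more than 3 SD under the fully stimulated control mean yet still positive, in both repeats and the primary screen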); conditions: Fluo4 calcium flux, DAMGO, at 1 µM; active compounds read high
# [7] = biological target: Short transient receptor potential channel 4 (Mus musculus) (UniProt Q9QUQ5); test: mouse TRPC4 channel activators, dose response, cell-based, HEK293 TRPC4/mu-opioid, Fluo-4 calcium (AID 434937;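 active = primary screen activator hit with a dose response curve and TRPC4 channel activation at any tested dose; inactive = no activation, no dose response, or not a primary hit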)
# [8] = biological target: Short transient receptor potential channel 4 (Mus musculus) (UniProt Q9QUQ5); test: TRPC4 positive allosteric modulators, dose response, cell-based, HEK293 TRPC4/mu-opioid, Fluo-4 calcium, EC20 DAMGO (AID 434941;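 active = earlier screen potentiator hit that boosts the TRPC4 ion channel at some dose, with a dose response; inactive = no potentiation, no dose response, or not a prior hit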;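 note: calcium entry triggered by an EC20 dose of DAMGO at the co-expressed mu-opioid receptor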)
# [9] = biological target: Short transient receptor potential channel 4 (Mus musculus) (UniProt Q9QUQ5); test: mouse TRPC4 channel inhibitors, dose response, cell-based, HEK293 TRPC4/mu-opioid, Fluo-4 calcium (AID 434942)
# [10] = biological target: Short transient receptor potential channel 6 (Mus musculus) (UniProt Q61143); test: inhibition of mouse TRPC6 channel, confirmation, selectivity assay for TRPC4 inhibitor project, cell-based, HEK293, membrane potential dye, duplicate (AID 434948;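 active = active in primary screen and both duplicates, each dropping signal beyond three positive-control SD with fluorescence still positive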); conditions: HEK293 TRPC6, membrane potential dye fluorescence, at 10 µM, stimulated with maximal-effect acetylcholine; active compounds read high
# [11] = biological target: Short transient receptor potential channel 6 (Mus musculus) (UniProt Q61143); test: activation of mouse TRPC6 channel, confirmation, selectivity assay for TRPC4 activator project, cell-based, HEK293, membrane potential dye, duplicate (AID 434950;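 active = membrane potential signal rise above negative control mean plus 3 SD in both duplicates, also active in the earlier TRPC4 screen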;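 for activation: 0% = buffer only wells and 100% = acetylcholine maximal-effect wells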); conditions: HEK293 TRPC6, membrane potential fluorescence, at 10 µM; active compounds read high
# [12] = biological target: Short transient receptor potential channel 6 (Mus musculus) (UniProt Q61143); test: TRPC6 potentiation by TRPC4 potentiator hits, confirmation, selectivity assay for TRPC4 potentiator project, HEK293 cells, membrane potential dye, duplicate (AID 434952;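 active = compound raising the membrane signal above positive-control mean plus 3 SD in both repeats, and a primary screen hit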); conditions: HEK293 TRPC6, membrane potential dye fluorescence, at 10 µM, maximal acetylcholine added after compound; active compounds read high
# [13] = biological target: Short transient receptor potential channel 4 (Mus musculus) (UniProt Q9QUQ5); test: calcium flux activators in TRPC4/5HT1a cells, counter-screen for TRPC4 activator project, cell-based, second counter screen, HEK293 TRPC4/5HT1a, Fluo-4 (AID 434977;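 active = calcium signal rise above buffer-control mean plus 5 SD in both duplicates, and also a hit in the primary screen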;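 for activation: plate controls were assay buffer for no effect and maximal serotonin response for full effect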); conditions: Fluo-4 calcium flux, at 10 µM; active compounds read high
# [14] = calcium flux inhibitors in TRPC4/5HT1a cells, confirmation, counter-screen for TRPC4 inhibitor project, cell-based, second counter screen, HEK293 TRPC4/5HT1a, Fluo-4 (AID 434978;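 active = primary screen active whose calcium signal fell more than 3 SD beyond the full-serotonin control mean in both duplicate plates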;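 for outcome: serotonin given first at submaximal then at maximal dose after compound preincubation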); conditions: Fluo-4 calcium flux, at 10 µM, serotonin added to trigger calcium flux; active compounds read high
# [15] = test system: TRPC4 (mouse), co-expressed with 5HT1a in HEK293; test: calcium flux potentiators in TRPC4/5HT1a cells, confirmation, counter-screen for TRPC4 potentiator project, cell-based, second counter screen, HEK293 TRPC4/5HT1a, Fluo-4 (AID 434979;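 active = signal rise over 3 SD above mean of control wells given weak agonist, in both repeats and first screen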); conditions: Fluo-4 calcium flux, at 10 µM, serotonin added at its EC20 dose; active compounds read high
# [16] = calcium flux activation in mu-opioid HEK293 cells, confirmation, counter-screen for TRPC4 activator project, cell-based, HEK293 mu-opioid receptor line (AID 449723;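 active = hit in primary screen, with calcium signal over 5 SD above buffer well mean in both duplicates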;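 note: counter screen cells carry the mu-opioid receptor alone and lack TRPC4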); conditions: Fluo-4 calcium fluorescence, at 10 µM; active compounds read high
# [17] = calcium flux enhancement in mu-opioid HEK293 cells, confirmation, counter-screen for TRPC4 allosteric potentiator project, cell-based, HEK293 mu-opioid receptor line (AID 449724;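 active = calcium signal rise more than 3 SD above the low-dose agonist control mean, in both duplicate plates and the primary screen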); conditions: Fluo-4 calcium flux, at 10 µM, compound added before EC20 DAMGO stimulus; active compounds read high
# Short transient receptor potential channel 6 (Mus musculus), sequence (Q61143 whole entry, looked up): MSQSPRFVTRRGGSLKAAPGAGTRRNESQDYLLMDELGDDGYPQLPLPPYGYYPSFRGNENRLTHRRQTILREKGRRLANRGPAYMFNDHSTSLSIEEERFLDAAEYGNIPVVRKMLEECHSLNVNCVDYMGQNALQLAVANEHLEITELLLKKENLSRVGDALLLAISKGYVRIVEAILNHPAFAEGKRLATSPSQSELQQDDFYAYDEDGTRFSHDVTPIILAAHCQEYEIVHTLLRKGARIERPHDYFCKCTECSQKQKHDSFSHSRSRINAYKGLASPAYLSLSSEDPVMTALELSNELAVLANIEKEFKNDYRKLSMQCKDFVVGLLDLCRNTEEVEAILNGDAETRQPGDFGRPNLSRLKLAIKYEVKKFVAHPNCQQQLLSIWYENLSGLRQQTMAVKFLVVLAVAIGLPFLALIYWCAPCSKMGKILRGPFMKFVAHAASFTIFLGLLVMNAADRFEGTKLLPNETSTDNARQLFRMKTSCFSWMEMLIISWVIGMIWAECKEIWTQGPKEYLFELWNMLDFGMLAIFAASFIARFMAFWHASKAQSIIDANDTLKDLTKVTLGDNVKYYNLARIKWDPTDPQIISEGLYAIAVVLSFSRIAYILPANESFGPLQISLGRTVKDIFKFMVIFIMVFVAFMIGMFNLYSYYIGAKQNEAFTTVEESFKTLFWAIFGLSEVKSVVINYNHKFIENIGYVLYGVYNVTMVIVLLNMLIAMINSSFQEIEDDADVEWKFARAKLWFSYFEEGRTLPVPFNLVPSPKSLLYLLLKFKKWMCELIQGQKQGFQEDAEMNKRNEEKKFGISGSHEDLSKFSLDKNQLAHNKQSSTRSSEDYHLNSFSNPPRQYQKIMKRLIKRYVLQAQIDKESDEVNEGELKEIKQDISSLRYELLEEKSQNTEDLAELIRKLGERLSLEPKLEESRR
# Short transient receptor potential channel 4 (Mus musculus), sequence (Q9QUQ5 whole entry, looked up): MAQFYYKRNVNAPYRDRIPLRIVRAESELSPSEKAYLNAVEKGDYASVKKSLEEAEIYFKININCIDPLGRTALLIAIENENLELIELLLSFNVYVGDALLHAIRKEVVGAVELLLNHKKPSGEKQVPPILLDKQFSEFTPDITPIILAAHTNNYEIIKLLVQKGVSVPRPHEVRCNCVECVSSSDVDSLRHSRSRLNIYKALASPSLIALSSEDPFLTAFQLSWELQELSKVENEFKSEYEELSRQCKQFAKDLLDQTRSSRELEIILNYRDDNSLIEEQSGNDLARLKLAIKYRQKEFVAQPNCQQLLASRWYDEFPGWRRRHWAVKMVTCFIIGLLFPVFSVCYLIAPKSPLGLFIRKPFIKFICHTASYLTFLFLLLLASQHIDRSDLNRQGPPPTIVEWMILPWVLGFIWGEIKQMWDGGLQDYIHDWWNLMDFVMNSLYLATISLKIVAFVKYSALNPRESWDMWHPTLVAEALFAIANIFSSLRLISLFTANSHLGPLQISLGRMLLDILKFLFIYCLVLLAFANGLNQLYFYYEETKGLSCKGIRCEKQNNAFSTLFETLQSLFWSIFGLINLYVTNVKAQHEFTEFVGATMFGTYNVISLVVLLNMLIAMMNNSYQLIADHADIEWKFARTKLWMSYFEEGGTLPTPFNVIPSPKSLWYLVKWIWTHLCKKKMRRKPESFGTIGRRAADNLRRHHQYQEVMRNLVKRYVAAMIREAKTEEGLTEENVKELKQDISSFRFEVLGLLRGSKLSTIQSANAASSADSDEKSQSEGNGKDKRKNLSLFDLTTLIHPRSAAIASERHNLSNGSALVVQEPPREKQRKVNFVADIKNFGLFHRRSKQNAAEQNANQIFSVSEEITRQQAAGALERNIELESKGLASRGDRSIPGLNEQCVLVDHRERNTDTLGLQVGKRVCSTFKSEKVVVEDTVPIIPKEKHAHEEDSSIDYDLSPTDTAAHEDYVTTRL
compound,measurement,setting,value
O=C(N/N=C/c1ccccc1F)NC1CCCCC1,activation,[1],85% (active)
same,outcome,[2],inactive
same,potentiation,[3],12% (active)
same,potentiation,[4],77% (active)
same,outcome,[5],inactive
same,outcome,[6],inactive
same,outcome,[7],inactive
same,outcome,[8],inactive
same,outcome,[9],inactive
same,outcome,[10],inactive
same,activation,[11],36.5% (active)
same,outcome,[12],inactive
same,activation,[13],17.8% (active)
same,outcome,[14],inactive
same,potentiation,[15],107% (active)
same,outcome,[16],inactive
same,outcome,[17],inactive
CC(=O)n1cc([C@@H]2C=C(C(=O)NCc3ccccc3)O[C@H](OCc3ccc(CO)cc3)C2)c2ccccc21,outcome,[1],inactive
same,outcome,[2],inactive
same,outcome,[3],inactive
same,outcome,[4],inactive
same,outcome,[5],inactive
same,outcome,[6],inactive
same,outcome,[7],inactive
same,outcome,[8],inactive
same,outcome,[9],inactive
same,outcome,[10],inactive
same,outcome,[11],inactive
same,outcome,[12],inactive
same,outcome,[13],inactive
same,outcome,[14],inactive
same,potentiation,[15],14.7% (active)
same,outcome,[16],inactive
same,outcome,[17],inactive
O=[N+]([O-])c1ccc(N2CCCC2)nc1N1CCCC1,outcome,[1],inactive
same,outcome,[2],inactive
same,outcome,[3],inactive
same,outcome,[4],inactive
same,outcome,[5],inactive
same,outcome,[6],inactive
same,outcome,[7],inactive
same,outcome,[8],inactive
same,outcome,[9],inactive
same,outcome,[10],inactive
same,outcome,[11],inactive
same,outcome,[12],inactive
same,outcome,[13],inactive
same,outcome,[14],inactive
same,outcome,[15],inactive
same,outcome,[16],inactive
same,outcome,[17],inactive
O=C(NCc1ccccc1Cl)/C(=C\c1cccnc1)NC(=O)c1ccccc1,outcome,[1],inactive
same,outcome,[2],inactive
same,outcome,[3],inactive
same,outcome,[4],inactive
same,outcome,[5],inactive
same,outcome,[6],inactive
same,outcome,[7],inactive
same,outcome,[8],inactive
same,outcome,[9],inactive
same,outcome,[10],inactive
same,outcome,[11],inactive
same,outcome,[12],inactive
same,outcome,[13],inactive
same,outcome,[14],inactive
same,outcome,[15],inactive
same,outcome,[16],inactive
same,outcome,[17],inactive
CCOc1cc(S(=O)(=O)N2CCN(C(=O)c3ccco3)CC2)ccc1F,outcome,[1],inactive
same,outcome,[2],inactive
same,outcome,[3],inactive
same,potentiation,[4],12% (active)
same,outcome,[5],inactive
same,outcome,[6],inactive
same,outcome,[7],inactive
same,outcome,[8],inactive
same,outcome,[9],inactive
same,outcome,[10],inactive
same,outcome,[11],inactive
same,outcome,[12],inactive
same,outcome,[13],inactive
same,outcome,[14],inactive
same,potentiation,[15],32% (active)
same,outcome,[16],inactive
same,outcome,[17],inactive
O=C(Nc1ccc2c(c1)OCO2)c1cnn2cccnc12,outcome,[1],inactive
same,outcome,[2],inactive
same,outcome,[3],inactive
same,potentiation,[4],38% (active)
same,outcome,[5],inactive
same,outcome,[6],inactive
same,outcome,[7],inactive
same,outcome,[8],inactive
same,outcome,[9],inactive
same,outcome,[10],inactive
same,outcome,[11],inactive
same,outcome,[12],inactive
same,outcome,[13],inactive
same,outcome,[14],inactive
same,potentiation,[15],48.5% (active)
same,outcome,[16],inactive
same,outcome,[17],inactive
CC(C)Oc1cc(N)c(Cl)cc1Cl,outcome,[1],inactive
same,outcome,[2],inactive
same,outcome,[3],inactive
same,outcome,[4],inactive
same,outcome,[5],inactive
same,outcome,[6],inactive
same,outcome,[7],inactive
same,outcome,[8],inactive
same,outcome,[9],inactive
same,outcome,[10],inactive
same,outcome,[11],inactive
same,outcome,[12],inactive
same,outcome,[13],inactive
same,outcome,[14],inactive
same,outcome,[15],inactive
same,outcome,[16],inactive
same,outcome,[17],inactive
CCCCc1nc(N2CCOCC2)c(C#N)c2c1CCCC2,outcome,[1],inactive
same,outcome,[2],inactive
same,outcome,[3],inactive
same,outcome,[4],inactive
same,outcome,[5],inactive
same,outcome,[6],inactive
same,outcome,[7],inactive
same,outcome,[8],inactive
same,outcome,[9],inactive
same,outcome,[10],inactive
same,outcome,[11],inactive
same,outcome,[12],inactive
same,outcome,[13],inactive
same,inhibition,[14],36.5% (active)
same,outcome,[15],inactive
same,outcome,[16],inactive
same,outcome,[17],inactive
O=[N+]([O-])c1ccc2c(c1)C=C1CCCCC1(N1CCCC1)O2 (centres undefined),outcome,[1],inactive
same,outcome,[2],inactive
same,outcome,[3],inactive
same,outcome,[4],inactive
same,outcome,[5],inactive
same,outcome,[6],inactive
same,outcome,[7],inactive
same,outcome,[8],inactive
same,outcome,[9],inactive
same,outcome,[10],inactive
same,outcome,[11],inactive
same,outcome,[12],inactive
same,outcome,[13],inactive
same,outcome,[14],inactive
same,outcome,[15],inactive
same,outcome,[16],inactive
same,outcome,[17],inactive
Oc1ccccc1-c1cc(-c2ccco2)[nH]n1,outcome,[1],inactive
same,outcome,[2],inactive
same,outcome,[3],inactive
same,outcome,[4],inactive
same,outcome,[5],inactive
same,outcome,[6],inactive
same,outcome,[7],inactive
same,outcome,[8],inactive
same,outcome,[9],inactive
same,outcome,[10],inactive
same,outcome,[11],inactive
same,outcome,[12],inactive
same,outcome,[13],inactive
same,outcome,[14],inactive
same,outcome,[15],inactive
same,outcome,[16],inactive
same,outcome,[17],inactive
COC(=O)[C@@]12CCCN1[C@H](c1ccc(-c3ccc(OC)cc3)cc1)[C@@H]1C(=O)N(C)C(=O)[C@@H]12,outcome,[1],inactive
same,outcome,[2],inactive
same,outcome,[3],inactive
same,potentiation,[4],32% (active)
same,outcome,[5],inactive
same,outcome,[6],inactive
same,outcome,[7],inactive
same,outcome,[8],inactive
same,outcome,[9],inactive
same,outcome,[10],inactive
same,outcome,[11],inactive
same,outcome,[12],inactive
same,outcome,[13],inactive
same,outcome,[14],inactive
same,potentiation,[15],111% (active)
same,outcome,[16],inactive
same,outcome,[17],inactive
CN(C(=O)COC(=O)c1sc2ccccc2c1Cl)C1CCCCC1,outcome,[1],inactive
same,outcome,[2],inactive
same,outcome,[3],inactive
same,potentiation,[4],36% (active)
same,outcome,[5],inactive
same,outcome,[6],inactive
same,outcome,[7],inactive
same,outcome,[8],inactive
same,outcome,[9],inactive
same,outcome,[10],inactive
same,outcome,[11],inactive
same,outcome,[12],inactive
same,outcome,[13],inactive
same,outcome,[14],inactive
same,potentiation,[15],64.8% (active)
same,outcome,[16],inactive
same,outcome,[17],inactive
Cc1cc(C)c(C)c(S(=O)(=O)NCc2ccco2)c1C,outcome,[1],inactive
same,outcome,[2],inactive
same,outcome,[3],inactive
same,outcome,[4],inactive
same,outcome,[5],inactive
same,outcome,[6],inactive
same,outcome,[7],inactive
same,outcome,[8],inactive
same,outcome,[9],inactive
same,outcome,[10],inactive
same,outcome,[11],inactive
same,outcome,[12],inactive
same,outcome,[13],inactive
same,outcome,[14],inactive
same,potentiation,[15],28.1% (active)
same,outcome,[16],inactive
same,outcome,[17],inactive
CC(=O)Oc1c(C)cc(O)c2ccccc12,outcome,[1],inactive
same,outcome,[2],inactive
same,outcome,[3],inactive
same,outcome,[4],inactive
same,outcome,[5],inactive
same,outcome,[6],inactive
same,outcome,[7],inactive
same,outcome,[8],inactive
same,outcome,[9],inactive
same,outcome,[10],inactive
same,outcome,[11],inactive
same,outcome,[12],inactive
same,outcome,[13],inactive
same,outcome,[14],inactive
same,outcome,[15],inactive
same,outcome,[16],inactive
same,outcome,[17],inactive
CCc1cc2c(SCC(=O)N(C)C3CCS(=O)(=O)C3)ncnc2s1 (centres undefined),outcome,[1],inactive
same,outcome,[2],inactive
same,outcome,[3],inactive
same,potentiation,[4],35% (active)
same,outcome,[5],inactive
same,outcome,[6],inactive
same,outcome,[7],inactive
same,outcome,[8],inactive
same,outcome,[9],inactive
same,outcome,[10],inactive
same,outcome,[11],inactive
same,outcome,[12],inactive
same,outcome,[13],inactive
same,outcome,[14],inactive
same,potentiation,[15],42.5% (active)
same,outcome,[16],inactive
same,outcome,[17],inactive
COc1ccc(N2CCN(C3CCCCC3NS(=O)(=O)c3ccc(Cl)cc3)CC2)cc1 (centres undefined),outcome,[1],inactive
same,outcome,[2],inactive
same,outcome,[3],inactive
same,outcome,[4],inactive
same,outcome,[5],inactive
same,outcome,[6],inactive
same,outcome,[7],inactive
same,outcome,[8],inactive
same,outcome,[9],inactive
same,outcome,[10],inactive
same,outcome,[11],inactive
same,outcome,[12],inactive
same,outcome,[13],inactive
same,outcome,[14],inactive
same,potentiation,[15],10.1% (active)
same,outcome,[16],inactive
same,outcome,[17],inactive
Cc1cc(Nc2ccc3c(c2)OCCO3)c2ccccc2n1,outcome,[1],inactive
same,outcome,[2],inactive
same,outcome,[3],inactive
same,outcome,[4],inactive
same,outcome,[5],inactive
same,outcome,[6],inactive
same,outcome,[7],inactive
same,outcome,[8],inactive
same,outcome,[9],inactive
same,outcome,[10],inactive
same,outcome,[11],inactive
same,outcome,[12],inactive
same,outcome,[13],inactive
same,outcome,[14],inactive
same,outcome,[15],inactive
same,outcome,[16],inactive
same,outcome,[17],inactive
